Measurements published in PubChem BioAssay (NCI).
Compounds without any hit were thinned out: in the full panel of roughly 79,000, 15% have a hit. Activity calls are given as the source filed them. Rule as the data show it: active = growth inhibition above about 70%; inactive = the rest.

Assays:
[1] = NCI Yeast Anticancer Drug Screen. Data for the mec2-1 strain (AID 157); conditions: S. cerevisiae mec2-1 strain, stronger effect = higher value
In short: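 Each compound was tested on mec2-1 yeast, a strain altered in DNA damage repair or cell cycle control. Growth inhibition is reported relative to vehicle.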

[2] = NCI Yeast Anticancer Drug Screen. Data for the rad14 strain (AID 159);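 also: 0% = growth of vehicle-treated control cultures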; conditions: S. cerevisiae rad14 strain growth inhibition, stronger effect = higher value
In short: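 Inhibition of growth is reported for a repair-deficient yeast mutant following compound treatment, calculated relative to cultures that received vehicle.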

[3] = NCI Yeast Anticancer Drug Screen. Data for the sgs1 mgt1 strain (AID 161);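 also: 0% = growth of cultures given vehicle only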; conditions: S. cerevisiae sgs1 mgt1 strain, stronger effect = higher value
In short: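 Read-out: growth inhibition vs vehicle controls. Cells: mutant yeast strain deficient in DNA damage repair.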

[4] = NCI Yeast Anticancer Drug Screen. Data for the CLN2oe strain (AID 163);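 also: 0% = growth of vehicle-only control cultures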; conditions: S. cerevisiae CLN2oe strain, stronger effect = higher value
In short: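 First, the altered yeast strain was treated with each compound; second, its growth was measured; finally, inhibition was derived by comparison with vehicle controls.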

[5] = NCI Yeast Anticancer Drug Screen. Data for the cln2 rad14 strain (AID 165);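 also: 0% = growth equal to vehicle treated cultures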; conditions: S. cerevisiae cln2 rad14 strain, stronger effect = higher value
In short: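 Test compounds were added to cln2 rad14 yeast cultures; inhibition of growth was then determined by comparison with vehicle treatment.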

[6] = NCI Yeast Anticancer Drug Screen. Data for the bub3 strain (AID 167); conditions: S. cerevisiae bub3 mutant strain, stronger effect = higher value
In short: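 Mutant yeast screening strain plus compound; vehicle-treated cultures serve as the 0% inhibition reference.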

[7] = NCI Yeast Anticancer Drug Screen. Data for the wt2 strain (AID 169); conditions: S. cerevisiae wt2 strain growth inhibition, stronger effect = higher value
In short: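 The panel's yeast strains carry defined changes in DNA repair or cell cycle genes. Each strain is grown with compound, and growth loss is scored relative to vehicle.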

[8] = NCI Yeast Anticancer Drug Screen. Data for the sgs1 strain (AID 173);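 also: 0% = growth of vehicle-only control cultures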; conditions: S. cerevisiae sgs1 mutant, stronger effect = higher value
In short: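 Vehicle-treated cultures served as reference for growth inhibition of a yeast strain altered in DNA damage repair or cell cycle control after compound exposure.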

[9] = NCI Yeast Anticancer Drug Screen. Data for the mlh1 rad18 strain (AID 175); conditions: S. cerevisiae mlh1 rad18 strain growth inhibition, stronger effect = higher value
In short: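 Inhibition values reflect reduced growth of mutant yeast versus vehicle-treated controls following compound exposure; the mutations affect DNA damage repair.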

[10] = NCI Yeast Anticancer Drug Screen. Data for the rad18 strain (AID 177); conditions: S. cerevisiae rad18 mutant growth inhibition, stronger effect = higher value
In short: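 Steps: expose repair-mutant yeast to compound; measure growth; express as inhibition relative to vehicle control.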

[11] = NCI Yeast Anticancer Drug Screen. Data for the rad52 strain (AID 147);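 also: 0% = growth of vehicle-treated control cultures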; conditions: S. cerevisiae rad52 mutant growth inhibition, stronger effect = higher value
In short: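 Inhibition of yeast growth, referenced to vehicle controls, was the measured output for a strain with defective DNA damage repair.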

[12] = NCI Yeast Anticancer Drug Screen. Data for the rad50EPP+ strain (AID 151);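 also: 0% = growth of vehicle-treated control cultures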; conditions: S. cerevisiae rad50 mutant strain, stronger effect = higher value
In short: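 Genetically defined yeast (rad50EPP+, DNA damage repair alteration) is grown with compound, and inhibition of growth is expressed relative to vehicle-treated controls.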

[13] = NCI Yeast Anticancer Drug Screen. Data for the mgt1 strain (AID 153); conditions: S. cerevisiae mgt1 mutant growth inhibition, stronger effect = higher value
In short: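 In the mgt1 strain, test compounds were added and growth inhibition was determined relative to vehicle-treated controls.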

[14] = NCI Yeast Anticancer Drug Screen. Data for the rad50 strain (AID 155);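 also: 0% = growth of vehicle-only cultures of the same strain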; conditions: S. cerevisiae rad50 strain growth inhibition, stronger effect = higher value
In short: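 Vehicle-treated cultures provide the reference for the growth inhibition reported for compound-exposed, repair-deficient yeast.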

[15] = NCI Yeast Anticancer Drug Screen. Data for the mlh1 strain (AID 171);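 also: 0% = growth of vehicle-treated control cultures of the same strain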; conditions: S. cerevisiae mlh1 strain growth inhibition, stronger effect = higher value
In short: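 Inhibition values reflect reduced yeast growth in the presence of compound, referenced to vehicle controls, using a strain chosen for its alteration in DNA repair or cell cycle control.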

[16] = at 5.0 µM (retest, dose inferred, filed as 0.5)
[17] = at 50.0 µM (retest, dose inferred, filed as 5.0)

Measured: growth inhibition

CCOC1Oc2ccccc2-c2nc(N)ncc21 (centres undefined)
active: [3]; [17] 85% | [9]; [17] 76%
inactive: [1]; at 100.0 µM -15% | [2]; at 1.2 µM -3% | [2]; at 3.7 µM -5% | [2]; at 11.0 µM -4% | [2]; at 33.0 µM -1% | [2]; at 100.0 µM -4% | [3]; [16] 10% | [3]; at 50.0 µM -4.55% | [4]; at 1.2 µM 7% | [4]; at 3.7 µM 4% | [4]; at 11.0 µM -14% | [4]; at 33.0 µM -27% | [4]; at 100.0 µM 1% | [5]; [16] 22% | [5]; [17] 37% | [5]; at 50.0 µM -20.9% | [6]; at 1.2 µM 4% | [6]; at 3.7 µM -7% | [6]; [16] 2% | [6]; at 11.0 µM -12% | [6]; at 33.0 µM -5% | [6]; [17] 23% | [6]; at 50.0 µM -16.8% | [6]; at 100.0 µM -9% | [7]; at 1.2 µM -3% | [7]; at 3.7 µM -7% | [7]; at 11.0 µM -7% | [7]; at 33.0 µM -2% | [7]; at 100.0 µM -10% | [8]; at 1.2 µM 3% | [8]; at 3.7 µM 11% | [8]; at 11.0 µM 5% | [8]; at 33.0 µM -9% | [8]; at 100.0 µM -9% | [9]; [16] 12% | [9]; at 50.0 µM -21.9% | [10]; at 1.2 µM 4% | [10]; at 3.7 µM 7% | [10]; at 11.0 µM -1% | [10]; at 33.0 µM 3% | [10]; at 100.0 µM -2%

COC(=O)CCC(NC(=S)N/N=C(\C)c1ccccn1)C(=O)OC (centres undefined)
inactive: [11]; at 1.2 µM -21% | [11]; at 3.7 µM -27% | [11]; at 11.0 µM 1% | [11]; at 33.0 µM 61% | [12]; at 1.2 µM 6% | [12]; at 3.7 µM -5% | [12]; at 11.0 µM 2% | [12]; at 33.0 µM 18% | [12]; at 100.0 µM 34% | [13]; at 1.2 µM 14% | [13]; at 3.7 µM 6% | [13]; at 11.0 µM 28% | [13]; at 33.0 µM 64% | [14]; at 1.2 µM 8% | [14]; at 3.7 µM 3% | [14]; [16] 34% | [14]; at 11.0 µM 26% | [1]; at 1.2 µM -11% | [1]; at 3.7 µM -7% | [1]; [16] 9% | [1]; at 11.0 µM 12% | [1]; at 33.0 µM 57% | [2]; at 1.2 µM 2% | [2]; at 3.7 µM -3% | [2]; at 11.0 µM 21% | [2]; at 33.0 µM 69% | [3]; [16] 7% | [4]; at 1.2 µM 7% | [4]; at 3.7 µM 2% | [4]; at 11.0 µM 18% | [4]; at 33.0 µM 62% | [5]; [16] -5% | [6]; at 1.2 µM 24% | [6]; at 3.7 µM 28% | [6]; [16] 22% | [6]; at 11.0 µM 32% | [7]; at 1.2 µM -37% | [7]; at 3.7 µM -29% | [7]; at 11.0 µM -3% | [7]; at 33.0 µM 51% | [15]; at 1.2 µM 20% | [15]; at 3.7 µM 2% | [15]; at 11.0 µM 23% | [15]; at 33.0 µM 62% | [8]; at 1.2 µM -14% | [8]; at 3.7 µM -15% | [8]; at 11.0 µM 20% | [8]; at 33.0 µM 67% | [9]; [16] -13% | [10]; at 1.2 µM -16% | [10]; at 3.7 µM -27% | [10]; at 11.0 µM 10%
active: [11]; at 100.0 µM 90% | [13]; at 100.0 µM 91% | [14]; at 33.0 µM 72% | [14]; [17] 79% | [14]; at 50.0 µM 77.5% | [14]; at 100.0 µM 93% | [1]; [17] 78% | [1]; at 50.0 µM 77.5% | [1]; at 100.0 µM 90% | [2]; at 100.0 µM 92% | [3]; [17] 80% | [3]; at 50.0 µM 82.8% | [4]; at 100.0 µM 88% | [5]; [17] 82% | [5]; at 50.0 µM 83% | [6]; at 33.0 µM 77% | [6]; [17] 84% | [6]; at 50.0 µM 81.3% | [6]; at 100.0 µM 93% | [7]; at 100.0 µM 87% | [15]; at 100.0 µM 92% | [8]; at 100.0 µM 92% | [9]; [17] 79% | [9]; at 50.0 µM 75.5% | [10]; at 33.0 µM 70% | [10]; at 100.0 µM 91%

N/C(=N/N=C/c1cc(Br)cc(Br)c1O)NO
inactive: [11]; at 1.2 µM -37% | [11]; at 3.7 µM -26% | [11]; at 11.0 µM 17% | [12]; at 1.2 µM -27% | [12]; at 3.7 µM -24% | [12]; at 11.0 µM -6% | [12]; at 33.0 µM 28% | [13]; at 1.2 µM -36% | [13]; at 3.7 µM -27% | [13]; at 11.0 µM 66% | [14]; at 1.2 µM -39% | [14]; at 3.7 µM -34% | [14]; [16] -1% | [14]; at 11.0 µM 6% | [1]; at 1.2 µM -89% | [1]; at 3.7 µM -62% | [1]; [16] 13% | [1]; at 11.0 µM -6% | [2]; at 1.2 µM -19% | [2]; at 3.7 µM -1% | [3]; [16] 10% | [4]; at 1.2 µM -6% | [4]; at 3.7 µM -11% | [4]; at 11.0 µM 25% | [5]; [16] 7% | [6]; at 1.2 µM -40% | [6]; at 3.7 µM -60% | [6]; [16] -5% | [6]; at 11.0 µM 44% | [7]; at 1.2 µM -2% | [7]; at 3.7 µM -9% | [7]; at 11.0 µM 35% | [15]; at 1.2 µM -78% | [15]; at 3.7 µM -40% | [15]; at 11.0 µM 58% | [8]; at 1.2 µM -35% | [8]; at 3.7 µM -28% | [8]; at 11.0 µM 59% | [9]; [16] 16%
active: [11]; at 33.0 µM 90% | [11]; at 100.0 µM 97% | [12]; at 100.0 µM 73% | [13]; at 33.0 µM 95% | [13]; at 100.0 µM 98% | [14]; at 33.0 µM 90% | [14]; [17] 99% | [14]; at 50.0 µM 96.1% | [14]; at 100.0 µM 97% | [1]; at 33.0 µM 87% | [1]; [17] 99% | [1]; at 50.0 µM 85.8% | [1]; at 100.0 µM 96% | [2]; at 11.0 µM 82% | [2]; at 33.0 µM 97% | [2]; at 100.0 µM 98% | [3]; [17] 99% | [3]; at 50.0 µM 97.8% | [4]; at 33.0 µM 95% | [4]; at 100.0 µM 98% | [5]; [17] 99% | [5]; at 50.0 µM 92.3% | [6]; at 33.0 µM 93% | [6]; [17] 99% | [6]; at 50.0 µM 87% | [6]; at 100.0 µM 97% | [7]; at 33.0 µM 94% | [7]; at 100.0 µM 98% | [15]; at 33.0 µM 93% | [15]; at 100.0 µM 97% | [8]; at 33.0 µM 93% | [8]; at 100.0 µM 96% | [9]; [17] 99% | [9]; at 50.0 µM 98.7%
